“And” between values parts separate entries of the source, which are not always exact repeats. Equal entries are not always repeated. Results filed as inconclusive are left out. The source holds several records for some structures; these can differ, active in one and inactive in another. The source made the active and inactive calls. The call rests on the fitted dose curve; in most records, active means well fitted curve in the direction sought with a large enough effect; inconclusive means small, poorly fitted or top-dose-only effect, or another doubt; inactive means no such curve, though single readings can be large; an effect the other way counts as inactive or inconclusive.

One assay relates to C33A. The assay is described as follows: Primary qHTS to identify gynecologic anti-cancer compounds using libraries of approved drugs and bioactive compounds (AID 1345084). Further: nearly all actives have a fitted effect of over 55% in size. The conditions noted are these: Gynecologic cancer cell panel viability, ATPlite luminescence, 48 h; series mostly up to 57.5 µM. Summed up:
(§1)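 Cells, 1,000 per well, were allowed to settle for 16 h at 37 C before compound addition. Five concentrations were tested for 48 h, and viability was read by ATPlite luminescence after 15 min at room temperature.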
In general terms: In qHTS, concentration-response curves come from the screen itself.

The test system of the next assay is CAOV3. The assay is described as above. The conditions noted are these: Gynecologic cancer cell panel viability, ATPlite luminescence, 48 h; series mostly up to 57.5 µM. Summed up: as §1
On the technique in general: ATP-based viability assays read luminescence as a measure of living cells.

The subject of a further assay is CASKI. Described as above. The conditions noted are these: Gynecologic cancer cell panel viability, ATPlite luminescence, 48 h; series mostly up to 57.5 µM. Summed up:
as §1

The next assay concerns Es-2. Described as above. As to conditions: Gynecologic cancer cell panel viability, ATPlite luminescence, 48 h; series mostly up to 57.5 µM. The gist of the method:
as §1

A further assay concerns Hek293T. The assay is described as above. As to conditions: Gynecologic cancer cell panel viability, ATPlite luminescence, 48 h, control line for the selectivity index; series mostly up to 57.5 µM. Summed up:
as §1

The next assay relates to JEG-3. The assay is described as above. The conditions noted are these: Gynecologic cancer cell panel viability, ATPlite luminescence, 48 h; series mostly up to 57.5 µM. The gist of the method:
as §1

The subject of the next assay is OV90. The assay is described as above. The conditions noted are these: Gynecologic cancer cell panel viability, ATPlite luminescence, 48 h; series mostly up to 57.5 µM. The gist of the method:
as §1

Another assay deals with PA-1. Described as above. The conditions noted are these: Gynecologic cancer cell panel viability, ATPlite luminescence, 48 h; series mostly up to 57.5 µM. The gist of the method: as §1
In the next assay the test system is SKOV3. The assay is described as above. The conditions noted are these: Gynecologic cancer cell panel viability, ATPlite luminescence, 48 h; series mostly up to 57.5 µM. Summed up: as §1
The next assay deals with Tov-21-G. The description is as above. The conditions noted are these: Gynecologic cancer cell panel viability, ATPlite luminescence, 48 h; series mostly up to 57.5 µM. The gist of the method: as §1
In the next assay the test system is Tov112D. The description is as above. The conditions noted are these: Gynecologic cancer cell panel viability, ATPlite luminescence, 48 h; series mostly up to 57.5 µM. Summed up: as §1
Assay [1] is described as follows: Drug repurposing screens with cells derived from glioblastoma tumor samples (AID 1345199). Further: nearly all actives have a fitted effect of over 40% in size. As to conditions: GBM patient neurospheres viability, ATP luminescence, 48 h. Summed up:
(§2)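 Primary testing used CD133+ neurospheres from four GBM patients, seven concentrations, 48 h exposure and ATP-based viability; confirmation added three slower-growing patient lines.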

In the next assay the test system is astro. The description is as above. As to conditions: viability, ATP luminescence, 48 h; series mostly up to 45.9 µM. The gist of the method:
as §2

In a further assay the test system is MKL-1. Briefly: qHTS assay to identify novel small-molecules to repurpose for Merkel cell carcinoma treatment (AID 1296009). Further: nearly all actives have a fitted effect of over 60% in size. The conditions noted are these: MCC and control cell lines, CellTiter-Glo viability, 72 h; series mostly up to 46 µM. Summed up: (§3)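 Luminescence from CellTiter-Glo, read 10 min after addition at room temperature, reported viability following a 72 hr, 37 degree celsius treatment with NPC or MIPE compounds in titration; values normalized to plate controls.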

In another assay the test system is NIH3T3. Described as above. The conditions noted are these: MCC and control cell lines, CellTiter-Glo viability, 72 h; at 44.8 µM (top of the series) unless noted. Summed up:
as §3

Another assay concerns WaGa. The description is as above. As to conditions: MCC and control cell lines, CellTiter-Glo viability, 72 h; series mostly up to 46 µM. The gist of the method: as §3
In the next assay the test system is HeLa. Briefly: Primary qHTS to identify gynecologic anti-cancer compounds using libraries of approved drugs and bioactive compounds (AID 1345084). Further: nearly all actives have a fitted effect of over 55% in size. As to conditions: Gynecologic cancer cell panel viability, ATPlite luminescence, 48 h; series mostly up to 57.5 µM. Summed up: as §1
A further assay concerns MKL-2. Briefly: qHTS assay to identify novel small-molecules to repurpose for Merkel cell carcinoma treatment (AID 1296009). Further: nearly all actives have a fitted effect of over 60% in size. The conditions noted are these: MCC and control cell lines, CellTiter-Glo viability, 72 h; series mostly up to 46 µM. The gist of the method: as §3
Another assay concerns UISO. The assay is described as above. The conditions noted are these: MCC and control cell lines, CellTiter-Glo viability, 72 h; series mostly up to 46 µM. The gist of the method: as §3
Where [2] appears, read: at 45.9 µM (top of the series), tumour line B.
Setting [3] is: at 45.9 µM (top of the series), tumour line D.
The mark [4] stands for this setting: at 46 µM (top of the series), tumour line A.
The mark [5] stands for this setting: at 46.1 µM (top of the series), tumour line C.
On the % scale 0 is the no-effect control and ±100 the full control effect; potency means the concentration at half of the fitted maximal effect.

As to `Cc1nnc(NS(=O)(=O)c2ccc(N)cc2)s1`, the Potency result in the assay with C33A, with CAOV3, in the assay with CASKI, in the assay with Es-2, with Hek293T and with JEG-3 was “inactive” in each case. Besides, the Potency result with OV90, in the assay with PA-1, in the assay on SKOV3, in the assay with Tov-21-G, in the assay with Tov112D and with astro was “inactive” each time. The activity, negative = cell killing in [1] (setting [2]) is 4.69% (inactive); in assay [1] (setting [3]), 17.1% (inactive); in assay [1] (setting [4]), 7.16% (inactive); in assay [1] (setting [5]) it was 5.44% (inactive).

On to `CC(=O)Oc1ccccc1C(=O)Nc1ncc([N+](=O)[O-])s1`, for which the Potency result in the assay on MKL-1, in the assay on C33A, in the assay on CAOV3, in the assay on CASKI, with JEG-3 and in the assay on OV90 was “inactive” throughout. The Potency entry in the assay on Tov-21-G and in the assay with Tov112D was “inactive” throughout. For the same compound, the outcome in the assay with NIH3T3 was “inactive [at 92 µM]”. For the same compound, the Potency entry with WaGa was “inactive and 16.8 µM (active)”; with astro, 5.01 µM (active).

As to `Cc1onc(-c2ccccc2Cl)c1C(=O)N[C@@H]1C(=O)N2[C@@H]1SC(C)(C)[C@@H]2C(=O)O`, the Potency entry in the assay with C33A, with CAOV3, with CASKI, in the assay with Es-2, with HeLa and in the assay with Hek293T was “inactive” in each case. Besides, the Potency entry in the assay with JEG-3, in the assay with OV90, in the assay on PA-1, with SKOV3, in the assay on Tov-21-G and in the assay on Tov112D was “inactive” in each case. The Potency entry in the assay on astro is “inactive”. The activity, negative = cell killing in assay [1] (at 20 µM (top of the series), tumour line C) was 1.94% (inactive); in assay [1] (at 21.2 µM (top of the series), tumour line B) it was -1.92% (inactive); in [1] (at 21.2 µM (top of the series), tumour line D), -24.2% (inactive).

For `O=S(=O)(O)CCS`, the Potency result in the assay with MKL-1, in the assay on MKL-2, in the assay on UISO, in the assay on WaGa, in the assay on C33A and in the assay with CAOV3 was “inactive” in each case. Further, the Potency entry with CASKI, in the assay with Es-2, in the assay on Hek293T, in the assay with JEG-3, in the assay with OV90 and in the assay on PA-1 was “inactive” throughout. For the same compound, the Potency entry in the assay on SKOV3, in the assay on Tov-21-G, with Tov112D and with astro was “inactive” throughout. Also, the activity, negative = cell killing in assay [1] (setting [2]) is -4.82% (inactive); in assay [1] (setting [3]) it was -6.41% (inactive); in [1] (setting [4]), -21.8% (inactive); in assay [1] (setting [5]), -18% (inactive).

As for `CCc1c2c(nc3ccc(OC(=O)N4CCC(N5CCCCC5)CC4)cc13)-c1cc3c(c(=O)n1C2)COC(=O)[C@]3(O)CC`, the Potency is 1.88 µM (active) and 1.87 µM (active) with MKL-1; 944 nM (active) and 296 nM (active) in the assay with MKL-2; 0.833 µM (active) with UISO; 422 nM (active) and 662 nM (active) in the assay on WaGa; 14.1 µM (active) in the assay with Es-2; 12.6 µM (active) with PA-1. Besides, the Potency is 10 µM (active) in the assay with Tov112D and 1 µM (active) in [1] (tumour line A). Further, the Potency entry in the assay on HeLa, in the assay on Hek293T, in the assay with JEG-3, with OV90 and in the assay on Tov-21-G was “inactive” throughout. The activity, negative = cell killing in [1] (setting [5]) is -5.46% (inactive).

Take `C[C@@H](CN1CC(=O)NC(=O)C1)N1CC(=O)NC(=O)C1`: the Potency result was “inactive and 5.9 µM (active)” in the assay with MKL-1; “inactive and 3.72 µM (active)” in the assay on WaGa. Moreover, the Potency result in the assay on MKL-2, in the assay on UISO, with C33A, with CAOV3, in the assay with CASKI and in the assay on Es-2 was “inactive” in each case. Besides, the Potency result in the assay with Hek293T, in the assay on JEG-3, in the assay on OV90, in the assay with PA-1, in the assay on SKOV3 and in the assay on Tov-21-G was “inactive” each time. Further, the Potency result in the assay with Tov112D and with astro was “inactive” in each case. The activity, negative = cell killing in assay [1] (setting [2]) is -2.51% (inactive); in assay [1] (setting [3]) it was -10.3% (inactive); in assay [1] (setting [5]) it was -0.792% (inactive).

For the origin of these results see PubChem BioAssay (NCATS).
